Experimental findings from PubChem BioAssay AID588329 (National Center for Advancing Translational Sciences (NCATS), 2011) are described below.

Records with an inconclusive call do not appear. A number with no mark means an inactive call. The source made the active and inactive calls. Calls follow the shape of the dose curve; as a rule, active = well fitted inhibition curve with a large enough effect; inconclusive = small, poorly fitted or top-dose-only effect; inactive = flat fitted curve, though single readings scatter.

For the assay, the system named is Trypanosoma brucei 6-phosphofructokinase (PFK). The assay is described as follows: Confirmatory Assay to Find Inhibitors of T. brucei phosphofructokinase: ATP-depletion Assay. The settings on record: recombinant T. brucei PFK, Kinase-Glo ATP depletion luminescence; series mostly up to 57.5 µM; activity, negative = inhibition: at the top concentration. The text has this: Various species of the protozoan family Trypanosomatidae are responsible for a range of serious human diseases in tropical and subtropical areas of the world. […] Many of the disorders caused by trypanosomatids are fatal if left untreated, but most currently used drugs are inefficient and toxic. […] Oxidative metabolism involving the mitochondrial tricarboxylic acid cycle and oxidative phosphorylation are repressed in these parasites, and recent RNA interference (RNAi) experiments have shown that even partial depletion of certain individual glycolytic enzymes can lead to the death of cultured parasites. One such glycolytic enzyme, phosphofructokinase (PFK), catalyzes the formation of fructose-1,6-bisphosphate (F1,6BP) and ADP from fructose-6-phosphate (F6P) and ATP, and in many metabolic circumstances makes an important contribution to the control of flux through the glycolytic pathway. As a specific glycolytic target, PFK is particularly attractive as it catalyzes the first irreversible step in glycolysis, and structural and kinetic studies have shown very substantial and essential differences from corresponding host enzymes, allowing for the discovery of parasite-selective inhibitors. NIH Chemical Genomics Center [NCGC] NIH Molecular Libraries Probe Centers Network [MLPCN] MLPCN Grant: MH092153-01 Assay Submitter (PI): Malcom Walkinshaw, University of Edinburgh
Substrate buffer was dispensed into white, solid 1536-well plates at 3ul/well in 0.1M triethanolamine (TEA) buffer, pH 8.0, containing final concentrations of 5 mM MgCl2, 0.01% Tween20, 0.5 mM fructose-6-phosphate (F6P) and 0.1mM ATP. Then, 23nl of compounds or DMSO were delivered to each well using a pin tool. One ul T. brucei PFK (0.1M TEA, 0.01% Tween20, 0.1% bovine serum albumin (BSA) and 1.25nM PFK, final concentrations) was then dispensed, and plates were incubated at room temperature for 45 min. The luminescent detection reagent, Kinase-Glo Plus (Promega), was then added at 2ul/well and incubated for ten minutes at room temperature. The plates were measured on a ViewLux plate reader for luminescent signal using a clear filter with a one second exposure. The %Activity was determined from the corrected luminescence values. As no specific T. brucei PFK inhibitors have been identified in the literature, 1x (1.25nM) and 0x PFK enzyme controls (untreated) were included to normalize %Activity of identified inhibitors; 0x enzyme values corresponded to 100%Activity (full inhibition), while 1x PFK enzyme values were used to normalize 0% activity (no inhibition). The Kinase-Glo Plus protocol varies from the primary screen in that it measures ATP, rather than ADP, concentration, and thus provides a measure of substrate depletion, rather than of product formation. Concentration-response curves were fitted to the signals arising from the resulting luminescence. The concentration-effect curves were then classified based on curve quality (r2), response magnitude and degree of measured activity, and compounds were subsequently categorized based on their curve class. […] Keywords: T. brucei, phosphofructokinase, PFK, glycolysis, luminescence, MLSMR, MLPCN, NIH Roadmap, qHTS, NCGC
On the technique in general: In Kinase-Glo more light means more ATP remaining.
For the compound `Cc1cc(NS(=O)(=O)c2ccc(C(=O)NCc3ccc(Cl)c(Cl)c3)cc2)no1`, the Potency was 2.31 µM (active).

With `Cc1cc(NS(=O)(=O)c2ccc(NC(=O)Cc3cccc(Cl)c3)cc2)no1`, the Potency is 5.17 µM (active).

As for `O=C(Cc1ccc(Cl)c(Cl)c1)Nc1ccc(S(=O)(=O)Nc2ccccc2)cc1`, the Potency is 10.3 µM (active).

Consider `Cc1cc(NS(=O)(=O)c2ccc(NC(=O)Cc3ccc(C)c(C)c3)cc2)no1`, for which the Potency was 16.3 µM (active).

As for `O=C(Cc1ccc(Cl)c(Cl)c1)Nc1ccc(S(=O)(=O)Nc2cccc(C(=O)O)c2)cc1`, the Potency is 0.651 µM (active).

For `Cc1cc(N[S+](=O)([O-])c2ccc3cc(NC(=O)Cc4ccc(Cl)c(Cl)c4)ccc3c2)no1`, the Potency was 5.17 µM (active).

For the compound `Cc1cc(NS(=O)(=O)c2ccc(NC(=O)Cc3ccc(Cl)c(Cl)c3)cc2)no1`, the Potency was 0.41 µM (active).

Regarding `O=C(Cc1ccc(Cl)c(Cl)c1)Nc1ccc(S(=O)(=O)Nc2ccc(C(=O)O)cc2)cc1`, the Potency is 0.326 µM (active).

With `Cc1cc(NS(=O)(=O)c2ccc(NC(=O)Cc3ccc(Cl)cc3)cc2)no1`, the Potency is 2.59 µM (active).

With `Cc1cc(NS(=O)(=O)c2ccc(NCCc3ccc(Cl)c(Cl)c3)cc2)no1`, the Potency was 11.6 µM (active).

On to `Cc1cc(NS(=O)(=O)c2ccc(NC(=O)CCc3ccc(Cl)c(Cl)c3)cc2)no1`, for which the Potency is 16.3 µM (active).

`Cc1cc(NS(=O)(=O)c2ccc(NC(=O)Cc3ccc(Cl)c(Cl)c3)cc2)on1`: the Potency is 0.366 µM (active).

Take `COc1ccc(CC(=O)Nc2ccc(S(=O)(=O)Nc3cc(C)on3)cc2)cc1OC`: the “activity, negative = inhibition” value is -8.21%.

For the compound `O=C(Cc1ccc(Cl)c(Cl)c1)Nc1ccc(S(=O)(=O)O)cc1`, the Potency is 0.58 µM (active).

Regarding `Cc1cc(N(C)S(=O)(=O)c2ccc(NC(=O)Cc3ccc(Cl)c(Cl)c3)cc2)no1`, the Potency was 2.59 µM (active).

Consider `Cc1cc(NC(=O)c2ccc(NC(=O)Cc3ccc(Cl)c(Cl)c3)cc2)no1`, for which the “activity, negative = inhibition” value was -25.1%.

On to `Cc1cc(NS(=O)(=O)Cc2ccc(NC(=O)Cc3ccc(Cl)c(Cl)c3)cc2)no1`, for which the Potency is 2.91 µM (active).

On to `Cc1cc(NS(=O)(=O)c2ccc(N(C)C(=O)Cc3ccc(Cl)c(Cl)c3)cc2)no1`, for which the Potency was 1.03 µM (active).

Regarding `Cc1cc(NS(=O)(=O)c2ccc(NC(=O)Cc3ccc(Cl)c(C(F)(F)F)c3)cc2)no1`, the Potency was 0.651 µM (active).

With `O=C(Cc1ccc(Cl)c(Cl)c1)Nc1ccc(S(=O)(=O)Nc2ccn[nH]2)cc1`, the Potency is 0.326 µM (active).

Consider `O=C(Cc1ccc(Cl)c(Cl)c1)Nc1ccc(S(=O)(=O)Nc2cncnc2)cc1`, for which the Potency is 0.651 µM (active).

Take `Cc1cc(NS(=O)(=O)c2ccc(NC(=O)Cc3ccc4ccccc4c3)cc2)no1`: the Potency is 5.17 µM (active).

For `Cc1cc(NS(=O)(=O)c2ccc(NC(=O)Cc3ccc(Cl)c(Cl)c3)cc2)n(C)n1`, the Potency was 1.03 µM (active).

Take `Cc1cc(NS(=O)(=O)c2ccc(NC(=O)Cc3ccc(Cl)cc3Cl)cc2)no1`: the Potency was 4.61 µM (active).

For `O=C(Cc1ccc(Cl)c(Cl)c1)Nc1ccc(S(=O)(=O)Nc2cccc(O)c2)cc1`, the Potency is 2.06 µM (active).

Regarding `CN(C)c1cccc(NS(=O)(=O)c2ccc(NC(=O)Cc3ccc(Cl)c(Cl)c3)cc2)c1`, the Potency was 16.3 µM (active).

On to `Cc1cc(NS(=O)(=O)c2ccc(NC(=O)Cc3ccc(Cl)c(F)c3)cc2)no1`, for which the Potency is 0.73 µM (active).

As to `Cc1cc(N[S+](=O)([O-])c2ccc(NC(=O)Cc3ccc(Cl)nc3)cc2)no1`, the Potency is 18.3 µM (active).

For `Cc1cc(NS(=O)(=O)c2cccc(NC(=O)Cc3ccc(Cl)c(Cl)c3)c2)no1`, the Potency was 16.3 µM (active).

Consider `Cc1cc(NS(=O)(=O)c2ccc(NC(=O)Cc3ccc(C)c(F)c3)cc2)no1`, for which the Potency was 5.17 µM (active).

Regarding `O=C(Cc1ccc(Cl)c(Cl)c1)Nc1ccc(S(=O)(=O)Nc2ccon2)cc1`, the Potency was 0.231 µM (active).
